Reference: publication PMC4336329 (PLoS ONE, 2015)
The whole screen tested about 310,000 compounds, of which about 14,000 (4.5%) showed an effect of 50% or more. Effects have a minus sign here. The sample holds strong results, similar compounds and a random draw of the others, so the mix is not that of the screen.

Target: human ether-à-go-go-related gene (hERG) potassium channel (human, UniProt Q12809)
Test: primary screen, population patch clamp on CHO cells stably expressing hERG; higher = less effect of the substance
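Also: peak tail current of the secondary pulse compared with the same well before compound.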

Chain of human ether-à-go-go-related gene (hERG) potassium channel (Q12809 whole entry, looked up): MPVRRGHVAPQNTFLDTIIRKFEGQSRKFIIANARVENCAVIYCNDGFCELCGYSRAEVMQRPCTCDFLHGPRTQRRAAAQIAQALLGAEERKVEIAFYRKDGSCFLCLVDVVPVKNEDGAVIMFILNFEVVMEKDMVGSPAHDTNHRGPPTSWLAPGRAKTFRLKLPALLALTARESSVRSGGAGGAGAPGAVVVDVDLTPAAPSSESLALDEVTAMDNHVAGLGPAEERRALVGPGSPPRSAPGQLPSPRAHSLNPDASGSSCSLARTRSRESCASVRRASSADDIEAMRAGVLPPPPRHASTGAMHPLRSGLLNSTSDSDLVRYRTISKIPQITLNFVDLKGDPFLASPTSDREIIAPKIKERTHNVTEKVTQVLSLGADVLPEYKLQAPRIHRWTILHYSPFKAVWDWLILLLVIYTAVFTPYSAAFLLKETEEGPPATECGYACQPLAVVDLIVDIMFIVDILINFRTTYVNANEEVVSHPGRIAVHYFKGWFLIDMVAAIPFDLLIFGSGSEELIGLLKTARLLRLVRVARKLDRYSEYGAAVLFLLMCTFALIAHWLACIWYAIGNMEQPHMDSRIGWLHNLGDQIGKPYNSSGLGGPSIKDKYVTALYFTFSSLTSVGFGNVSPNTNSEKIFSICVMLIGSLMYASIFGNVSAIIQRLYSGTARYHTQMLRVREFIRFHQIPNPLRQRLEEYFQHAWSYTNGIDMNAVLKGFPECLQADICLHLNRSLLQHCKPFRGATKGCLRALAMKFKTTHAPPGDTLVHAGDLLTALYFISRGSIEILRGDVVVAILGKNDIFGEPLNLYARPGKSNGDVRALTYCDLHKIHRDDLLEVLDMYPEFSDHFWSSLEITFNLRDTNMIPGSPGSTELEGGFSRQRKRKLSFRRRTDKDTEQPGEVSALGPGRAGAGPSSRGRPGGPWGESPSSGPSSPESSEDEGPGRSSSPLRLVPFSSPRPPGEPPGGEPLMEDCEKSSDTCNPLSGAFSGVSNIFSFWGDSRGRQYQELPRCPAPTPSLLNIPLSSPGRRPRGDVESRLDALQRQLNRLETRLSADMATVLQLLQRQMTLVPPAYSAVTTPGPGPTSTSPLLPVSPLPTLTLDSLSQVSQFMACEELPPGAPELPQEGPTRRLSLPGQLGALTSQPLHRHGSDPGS

Compared with O=C(Nc1ccc2c(c1)OCCO2)C1CCCN(S(=O)(=O)c2cccc3nsnc23)C1 (stereo not drawn), O=c1[nH]c(N/N=C\c2ccc3c(c2)OCO3)nc2ccccc12 is lower in “hERG current change (%, negative = inhibition) at 10uM” value: 4.93% for the first, -70.7% for the second.

First: O=C(CNC1CCCCCC1)Nc1ccc(S(=O)(=O)NC2CC2)cc1
Second: CNC(=O)c1c(NC(=O)c2ccc(S(=O)(=O)N3CCCCC3C)cc2)sc2c1CCN(C)C2 (stereo not drawn)
The “hERG current change (%, negative = inhibition) at 10uM” value of the first is higher: 1.98% for the first, -3.92% for the second.

First: Nc1ccccc1SCc1ccccc1
Second: c1ccc(CSc2nnc(-c3ccccn3)n2-c2ccccc2)cc1
The “hERG current change (%, negative = inhibition) at 10uM” value of the first is higher: -2.24% for the first, -10.6% for the second.

Compared with Oc1ccccc1C1NN=C(c2ccccc2)S1 (stereo not drawn), O=C1C=C(c2ccccc2)CC(/C=C/c2ccccc2)C1 (stereo not drawn) is higher in “hERG current change (%, negative = inhibition) at 10uM” value: -15% for the first, -2.91% for the second.

First: COc1ccc(-c2csc(N(CCCN(C)C)C(=O)c3ccc(C)cc3)n2)cc1.Cl
Second: COc1ccc(-c2csc(N(CCCN(C)C)C(=O)c3ccc(F)cc3)n2)cc1.Cl
The “hERG current change (%, negative = inhibition) at 10uM” value of the first is lower: -68.2% for the first, -58.1% for the second.

Going from COc1ccc(-c2csc(N(CCCN(C)C)C(=O)c3ccc(C(C)(C)C)cc3)n2)cc1.Cl to COc1ccc(C(=O)Nc2cc(-c3nn4c(C)nnc4s3)ccc2C)cc1, the “hERG current change (%, negative = inhibition) at 10uM” value falls from 18% to -41.8%.

Compared with C/C(=N\NC(=O)c1cc(O)cc(O)c1)c1ccc(NC(=O)Cc2ccccc2)cc1, COc1ccc(NS(=O)(=O)c2cccc(C(=O)NNC(=O)c3ccc(O)c(Cl)c3)c2)cc1 is lower in “hERG current change (%, negative = inhibition) at 10uM” value: 14.2% for the first, -0.207% for the second.

Compared with CSc1ccc(CN(C)C(C)C(=O)Nc2ccc(F)c(F)c2F)cc1 (stereo not drawn), COC(=O)C[C@H]1c2cc(C(F)(F)F)ccc2S(=O)(=O)N1c1ccc(N(C)C)cc1 is lower in “hERG current change (%, negative = inhibition) at 10uM” value: 15.3% for the first, -20.9% for the second.

First: CCN1CCC[C@H]1CNC(=O)c1c(O)c(Cl)cc(Cl)c1OC.O=C(O)C(O)C(O)C(=O)O
Second: CCN1CCC[C@H]1CNC(=O)c1c(O)c(Cl)cc(Cl)c1OC
The “hERG current change (%, negative = inhibition) at 10uM” value of the first is lower: -13.8% for the first, -10.4% for the second.

Compared with CCN1CCCC1CNC(=O)c1cc2ccc(OC)cc2[nH]1 (stereo not drawn), CCN1CCCC1CNC(=O)c1cc2cc(F)ccc2[nH]1 (stereo not drawn) is lower in “hERG current change (%, negative = inhibition) at 10uM” value: -12.4% for the first, -73.3% for the second.

Compared with CCc1cc(Cl)c(OC)c(C(=O)NC[C@@H]2CCCN2CC)c1O.Cl, CCN1CCCC1CNC(=O)c1cc(OC)c(OC)c(OC)c1 (stereo not drawn) is higher in “hERG current change (%, negative = inhibition) at 10uM” value: -59.2% for the first, 12.8% for the second.

First: CCN1CCCC1CNC(=O)c1cc2c(OC)c(OC)c(OC)cc2[nH]1 (stereo not drawn)
Second: CCN1CCCC1CNC(=O)c1cc2cc(OC)c(OC)cc2[nH]1 (stereo not drawn)
The “hERG current change (%, negative = inhibition) at 10uM” value of the first is higher: 23.2% for the first, 16.6% for the second.

Compared with CCCCN1CCCC1CNC(=O)c1cc(C#N)c2ccccc2c1OC (stereo not drawn), CCN1CCCC1CNC(=O)c1cc2c(OC)cccc2[nH]1 (stereo not drawn) is higher in “hERG current change (%, negative = inhibition) at 10uM” value: -64.3% for the first, -20.8% for the second.

Going from O=C(NCC1CCCO1)c1cc2cc(F)ccc2[nH]1 (stereo not drawn) to CCN1CCCC1CNC(=O)c1[nH]c2ccc(OC)cc2c1C (stereo not drawn), the “hERG current change (%, negative = inhibition) at 10uM” value falls from 9.11% to -51.2%.

Going from CCCCC1=CC2=CC(=O)C(C)(OC(=O)CC)C(=O)C2=CN1C1CCCCC1 (stereo not drawn) to CCOC(=O)c1[nH]c2ccc(Br)cc2c1NC(=O)CCN1CCC(C(=O)OCC)CC1, the “hERG current change (%, negative = inhibition) at 10uM” value falls from -38% to -73.9%.

Compared with Cc1cccn2c(=O)c(/C=C(\C#N)C(N)=O)c(N3CCCCCC3)nc12, O=C(NCc1ccccn1)c1cc(S(=O)(=O)N2CCCCC2)ccc1Cl is higher in “hERG current change (%, negative = inhibition) at 10uM” value: -13.2% for the first, 3.78% for the second.

Going from COc1cccc(N2CCN(C3CCCC(C)C3)CC2)c1 (stereo not drawn) to COc1ccc(N2CCN(Cc3nc4cc(Cl)ccc4c(=O)[nH]3)CC2)cc1, the “hERG current change (%, negative = inhibition) at 10uM” value rises from -23.8% to 13.4%.

First: Cc1cccc(CN2C(=O)[C@@H]3Cc4c([nH]c5ccccc45)C(C)(C)N3C2=O)c1
Second: COc1ccc(CC(=O)Nc2nc3n(n2)C(c2ccccc2)CC(=O)N3)cc1OC (stereo not drawn)
The “hERG current change (%, negative = inhibition) at 10uM” value of the first is lower: -0.614% for the first, 5.18% for the second.

Compared with COC(=O)c1c(NC(=O)C2(C)Cc3ccccc3C(=O)O2)sc2c1CCCC2 (stereo not drawn), COC(=O)c1[nH]c2cc(OC)ccc2c1NC(=O)CCN1CCCC(C)(C)C1 is lower in “hERG current change (%, negative = inhibition) at 10uM” value: 12.7% for the first, -39.4% for the second.

Compared with CCCc1nc(N)nc2c1C(=O)CC(C)(C)C2, CCOC(=O)c1[nH]c2ccc(Br)cc2c1NC(=O)CCN1CCCC(C)(C)C1 is lower in “hERG current change (%, negative = inhibition) at 10uM” value: -4.47% for the first, -75.7% for the second.

First: CC(C)(C)N1C(=O)Cc2c1nc(N)c1c(N)nc(N3CCCCC3CO)c(C#N)c21 (stereo not drawn)
Second: CCOC(=O)c1[nH]c2ccc(OC)cc2c1NC(=O)CCN1CCCC(C)C1 (stereo not drawn)
The “hERG current change (%, negative = inhibition) at 10uM” value of the first is higher: -24.3% for the first, -36.9% for the second.

Going from O=c1[nH]c(N/N=C/c2ccccc2)nc2ccccc12 to O=c1[nH]c(CN2CCN(C/C=C/c3ccccc3)CC2)nc2ccccc12, the “hERG current change (%, negative = inhibition) at 10uM” value falls from -14.9% to -65.2%.

Compared with O=c1[nH]c(CN2CCOCC2)nc2ccccc12, O=c1[nH]c(CN2CCOCC2)nc2cc(Cl)ccc12 is lower in “hERG current change (%, negative = inhibition) at 10uM” value: 0.449% for the first, -10.4% for the second.

Compared with CCC(CC)C(=O)N1CCN(Cc2nc3ccccc3c(=O)[nH]2)CC1, CN1CCN(Cc2nc3ccccc3c(=O)[nH]2)CC1 is higher in “hERG current change (%, negative = inhibition) at 10uM” value: -11.3% for the first, 6.57% for the second.

First: O=C(CCc1nc2ccccc2c(=O)[nH]1)N1CCN(C/C=C/c2ccccc2)CC1
Second: O=C(/C=C/c1ccccc1)N1CCN(Cc2nc3ccccc3c(=O)[nH]2)CC1
The “hERG current change (%, negative = inhibition) at 10uM” value of the first is higher: -42.4% for the first, -64.7% for the second.

Compared with O=c1[nH]c(CN2CCN(Cc3ccc4c(c3)OCO4)CC2)nc2ccccc12, O=c1[nH]c(CN2CCN(C/C=C/c3ccccc3)CC2)nc2cc(Cl)ccc12 is lower in “hERG current change (%, negative = inhibition) at 10uM” value: -58.9% for the first, -106% for the second.

First: O=c1[nH]c(N/N=C/c2cc3c(cc2[N+](=O)[O-])OCO3)nc2ccccc12
Second: O=C(c1ccccc1)N(Cc1ccc2c(c1)OCO2)Cc1nc2ccccc2c(=O)[nH]1
The “hERG current change (%, negative = inhibition) at 10uM” value of the first is higher: -0.00362% for the first, -15.4% for the second.

First: O=c1[nH]c(CN2CCNCC2)nc2ccccc12
Second: COCC(=O)N(CCc1ccc(OC)cc1)Cc1nc2ccccc2c(=O)[nH]1
The “hERG current change (%, negative = inhibition) at 10uM” value of the first is lower: -23.4% for the first, -2.83% for the second.

Going from Cn1ccnc1SCC(=O)N(C1CCCCC1)C1CCCCC1 to COc1ccc(-n2c(SCC(=O)OC(C)C)nnc2-c2ccccn2)cc1, the “hERG current change (%, negative = inhibition) at 10uM” value falls from 3.29% to -14.4%.

Compared with COc1ccc(Nc2nc(-c3cccc([N+](=O)[O-])c3)nc3ccccc23)cc1, COc1ccc(-n2c(SCc3ccc(C#N)cc3)nnc2-c2ccccn2)cc1 is lower in “hERG current change (%, negative = inhibition) at 10uM” value: -5.91% for the first, -58.3% for the second.

Going from O=C(OCC1OC(Oc2ccc(O)cc2)C(O)C(O)C1O)c1ccccc1 (stereo not drawn) to O=C(c1ccco1)c1coc2c1cc(O)c1ccccc12, the “hERG current change (%, negative = inhibition) at 10uM” value falls from 14.5% to 13.4%.

Compared with Cc1ccccc1NC(=O)c1ccccc1NC(=O)c1ccccc1F, Cc1ccc(NC(=O)Cn2nnc3ccccc32)cc1 is higher in “hERG current change (%, negative = inhibition) at 10uM” value: 11.3% for the first, 12.1% for the second.

First: CCCCNC(=O)O[C@H]1C[C@@H]2CCN3C(=O)CCC(C)(C)[C@H](C1)[C@H]23
Second: CCOC(=O)c1[nH]c2ccc(OCC)cc2c1NC(=O)CN1CCCC(C)C1 (stereo not drawn)
The “hERG current change (%, negative = inhibition) at 10uM” value of the first is lower: -23.5% for the first, -18.3% for the second.

Going from COc1ccc(-c2cnc(SCCNC(=O)c3ccc4c(c3)OCO4)[nH]2)cc1 to O=C(Cn1c(=O)n(Cc2ccc3c(c2)OCO3)c(=O)c2ccccc21)N1CCCc2ccccc21, the “hERG current change (%, negative = inhibition) at 10uM” value rises from -5.44% to 4.46%.

First: Cc1ccc(-n2c(SCc3ccc(C#N)cc3)nnc2-c2ccccn2)cc1
Second: N#Cc1ccc(CSc2nnc(-c3ccccn3)n2-c2ccc(Cl)cc2)cc1
The “hERG current change (%, negative = inhibition) at 10uM” value of the first is higher: -48.7% for the first, -51.8% for the second.

First: N#Cc1ccc(CSc2nnc(-c3ccccn3)n2-c2ccccc2)cc1
Second: Cc1ccc(NC(=O)CSc2nnc(-c3cccnc3)o2)c(C)c1
The “hERG current change (%, negative = inhibition) at 10uM” value of the first is lower: -42.1% for the first, 3.3% for the second.

Compared with COc1cc(C(C)=O)ccc1OC(=O)C(C)N1C(=O)c2ccccc2C1=O (stereo not drawn), CC(=O)c1cccc(N(CC(=O)Nc2ccc(S(=O)(=O)N3CCOCC3)cc2)S(C)(=O)=O)c1 is higher in “hERG current change (%, negative = inhibition) at 10uM” value: -13% for the first, 8.48% for the second.

Going from O=C(CN1C(=O)CNC1=O)Nc1cccc(C(F)(F)F)c1 to CCCC(=O)NC(=S)Nc1cccc(NC(=O)c2ccc(Cl)cc2Cl)c1, the “hERG current change (%, negative = inhibition) at 10uM” value rises from 8.56% to 11.6%.

Going from CCOC(=O)c1[nH]c2ccc(Br)cc2c1NC(=O)CCN1CCOCC1 to CCOC(=O)c1[nH]c2ccc(F)cc2c1NC(=O)CCN1CCOCC1, the “hERG current change (%, negative = inhibition) at 10uM” value rises from 2.43% to 3.03%.

Going from CCOC(=O)c1[nH]c2ccc(Br)cc2c1NC(=O)CCN1CCC(C)CC1 to CCOC(=O)c1[nH]c2ccc(Br)cc2c1NC(=O)CCN1CCCC(C)C1 (stereo not drawn), the “hERG current change (%, negative = inhibition) at 10uM” value falls from -69.1% to -73.1%.

Compared with CCOC(=O)c1[nH]c2ccc(Br)cc2c1NC(=O)CNC, CCOC(=O)c1[nH]c2ccc(Br)cc2c1NC(=O)CCN1CCN(C(=O)OCC)CC1 is lower in “hERG current change (%, negative = inhibition) at 10uM” value: -7.67% for the first, -44% for the second.

Going from CCOC(=O)C1CCN(CC(=O)Nc2c(C(=O)OC)[nH]c3ccc(Cl)cc23)CC1 to CCCCCCn1c(=O)c(C(=O)Nc2cnccn2)c(O)c2ccccc21, the “hERG current change (%, negative = inhibition) at 10uM” value rises from -15% to 1.2%.

First: CCO[C@@H]1OC(C(=O)O)=C[C@H](C)[C@H]1CCCO
Second: Cc1cc(-c2ccccc2C(=O)O)on1
The “hERG current change (%, negative = inhibition) at 10uM” value of the first is higher: 20.7% for the first, 17.6% for the second.

CCn1c(-c2c(Cl)c(C)nn2C)n[nH]c1=S was tested, and the “hERG current change (%, negative = inhibition) at 10uM” value was 10.9%.
